Results as given in PubChem BioAssay (NCATS).
Values joined by “and” are separate entries in the source; they are usually repeats but may differ in a detail not shown here. Identical values can stand only once. Results filed as inconclusive are left out. Some structures have more than one record in an assay (separate samples or runs), and their calls can disagree. Active and inactive are the calls of the source. Unless noted, calls follow the shape of the dose curve; as a rule, active = well fitted curve in either direction with a large enough effect (not every such curve was filed as active); inconclusive = small, poorly fitted or top-dose-only effect, or another doubt; inactive = flat fitted curve, though single readings scatter.

Assays:
[1] = AP1 Signaling Pathway (AID 357); conditions: ME-180 (cervical carcinoma) AP-1-bla reporter, EGF-induced, beta-lactamase ratio, 5 h;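 also: ME-180 reporter cells stimulated with EGF at its EC50 level; % is scaled to controls: 0 for no effect and ±100 for the full control effect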
Method in brief: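 Titration-series screen for positive or negative modulators of EC50 EGF-induced signaling in ME-180 cells carrying an AP-1-driven beta-lactamase reporter. After 5 hours at 37 degrees Celsius, CCF4 460nm/530nm emission ratio gave %Activity; AC50 values derived.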

[2] = molecular target: Cytochrome P450 1A2 (Homo sapiens) (UniProt P05177); test: p450-cyp1a2 (AID 410; calls by dose curve; also: potency is read from the fitted curve at half-maximal effect;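 as to activity change, negative = inhibition: -100% = full effect of reference inhibitor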); conditions: recombinant CYP1A2, luciferin-ME demethylation, luminescence; series mostly up to 57 µM
Sequence of Cytochrome P450 1A2 (Homo sapiens) (P05177 whole entry, looked up): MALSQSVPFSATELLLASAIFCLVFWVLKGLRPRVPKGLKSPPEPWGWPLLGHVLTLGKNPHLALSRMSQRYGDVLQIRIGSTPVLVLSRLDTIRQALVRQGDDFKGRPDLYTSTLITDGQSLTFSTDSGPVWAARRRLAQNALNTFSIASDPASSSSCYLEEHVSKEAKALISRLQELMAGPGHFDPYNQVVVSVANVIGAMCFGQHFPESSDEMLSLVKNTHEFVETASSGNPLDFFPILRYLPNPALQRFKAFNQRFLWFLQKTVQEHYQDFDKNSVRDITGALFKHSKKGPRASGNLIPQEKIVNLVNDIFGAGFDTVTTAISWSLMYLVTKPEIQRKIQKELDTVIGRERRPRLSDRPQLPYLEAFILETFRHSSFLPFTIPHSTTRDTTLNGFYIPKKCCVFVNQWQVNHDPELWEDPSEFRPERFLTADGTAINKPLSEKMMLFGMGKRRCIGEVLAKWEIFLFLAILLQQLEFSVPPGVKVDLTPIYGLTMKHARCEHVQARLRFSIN
Method in brief: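 Inhibition was calculated relative to 57 uM furafylline (full inhibition). The reaction used human CYP1A2 at 20nM with Luciferin-ME at its Km, 100uM, driven by an NADPH-regenerating system for 60 min at room temperature.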

[3] = NFAT Signaling Pathway (AID 444); conditions: Jurkat NFAT-bla M1, carbachol, beta-lactamase ratio, 5 h;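 also: carbachol stimulus at about its EC50 of 1 µM final; % is scaled to controls: 0 for no effect and ±100 for the full control effect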
Method in brief: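 Read-out: CCF4 FRET ratio (460 nm/530 nm) after 1 h RT dye loading, used for %activity and AC50 from titration series. Cells: Jurkat NFAT-β-lactamase/M1 line, treated with compound plus 1 uM carbachol for 5 h, 37 °C.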

SMILES	activity change, negative = inhibition ([1]; at 38 µM (top of the series))	Potency [2]	activity change, negative = inhibition ([3]; at 17.2 µM (top of the series))	activity change, negative = inhibition ([3]; at 38 µM (top of the series))	activity change, negative = inhibition ([1]; at 17.2 µM (top of the series))
CCOC(=O)C1=C[C@@]2(CC)CCCN3CCc4c(n1c1ccccc41)[C@H]32	94.5% [activator] (active)	inactive and 39.8 µM (active)	-3.7% (inactive)	0.129% (inactive)	
Cc1ccc(N(CC2=NCCN2)c2cccc(O)c2)cc1	18% (inactive)	inactive	-19.1% (inactive) and -11.9% (inactive) and 3.66% (inactive)	-12.9% (inactive)	6.96% (inactive) and 4.13% (inactive) and 12.9% (inactive)
CNC[C@H](O)c1cccc(O)c1	-17.9% (inactive)		-25.3% (inactive)	-0.528% (inactive)	-10.2% (inactive)
Cc1[nH]c(=O)c(C#N)cc1-c1ccncc1	-0.284% (inactive)		-20.1% (inactive)	-0.614% (inactive)	8.13% (inactive)
CC(C)(Sc1ccc(CCN(CCCCC2CCCCC2)C(=O)NC2CCCCC2)cc1)C(=O)O		inactive			
CCCCNc1cc(C(=O)O)cc(S(N)(=O)=O)c1Oc1ccccc1	-1.83% (inactive)		1.71% (inactive) and -0.748% (inactive)	7.04% (inactive)	2.74% (inactive) and -1.68% (inactive)
CC(C)C[C@H](NC(=O)[C@@H](O)[C@H](N)Cc1ccccc1)C(=O)O		inactive			
O=c1n(CCCN2CCN(c3cccc(Cl)c3)CC2)nc2ccccn12	-2.63% (inactive)	inactive	-9.78% (inactive)	-3.74% (inactive)	-7.19% (inactive) and -2.29% (inactive)
